# From PubChem BioAssay (NCI)
# “And” between values parts separate entries of the source, which are not always exact repeats. Identical values can stand only once. This is part of a sample that, as a whole, favours compounds with a hit. Of some 83,000 tested, about 20% had one in any assay.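 Results are percent growth after 48 hours of single-concentration exposure. 100 means growth as in untreated cells, lower positive values show inhibition; negative values down to -100 show cell death.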 Values without a mark were called inactive. The source made the active and inactive calls. How the source made its calls: active means growth percent below 10; inactive means the rest.
# Test system: NCI/ADR-RES ovarian
# Assay: NCI-60 one-dose screen, 48 h (100 = growth as untreated, 0 = no growth, -100 = all killed)
# Conditions: 10 µM unless noted
row,Compound,growth
1,C[C@@]12CCCc3coc(c31)C(=O)c1cc3c(cc12)C(=O)C1=C(NCCS1(=O)=O)C3=O,81.5%
2,C=CC[PH+](c1ccccc1)c1ccccc1.C=CC[PH+](c1ccccc1)c1ccccc1.[Pt+2].[S-]c1nc2ccccc2[nH]1.[S-]c1nc2ccccc2[nH]1,88.4%
3,Cc1cc[c-]cc1.Fc1c[c-]c(-c2ccccn2)c(F)c1.[Pt+2].c1ccc([PH+](c2ccccc2)c2ccccn2)cc1,88.2%
4,C#Cc1cccc(Nc2nc(Cl)nc3cc(NC(=O)CF)ccc23)c1,53.9%
5,CC[C@H](C)[C@H](NC(=O)c1ncccn1)C(=O)N(C)[C@H](C[C@@H](OC(C)=O)c1nc(C(=O)N[C@@H](Cc2ccccc2)C[C@H](C)C(=O)OC)cs1)C(C)C,70.6%
6,Cc1cc(Br)c([N+](=O)[O-])cc1[N+](=O)[O-],94.4%
7,COc1cc(C=C2C(=O)NC(=O)NC2=O)ccc1O,97.5%
8,Oc1cc(N2CC2)c(O)cc1N1CC1,1.01% (active)
9,C[C@]12CCc3sc(Nc4ccc(O)cc4)nc3C1=CC[C@@H]1[C@@H]2CC[C@]2(C)C(=O)CC[C@@H]12,68.6%
10,CN1CCc2cc3c(cc2C1O)OCO3 (configuration not stated),95.9% and 107%
11,N#CC(NC(=O)CCl)=C(Cl)Cl,11.8%
12,CC[C@@H](C)C(=O)O[C@H]1[C@H](O)[C@H]2[C@@H](CN3C[C@@H](C)CC[C@H]3[C@@]2(C)O)[C@@H]2C[C@]34O[C@]5(O)[C@@H](OC(=O)[C@@](C)(O)CC)CC[C@@]3(C)[C@@H]5[C@@H](OC(C)=O)[C@@H](OC(C)=O)[C@H]4[C@@]21O,104%
